Screening data as filed in PubChem.
A selection: hits, their analogues and other compounds. The true share with any hit is near 22%.
CHX counter – affects cycloheximide protein synthesis inhibition readout, counter-screen. 12% of 300,000 active. cell reporter, cycloheximide protein synthesis inhibition counterscreen. max response, %. AID 2314; in the data active = max response mostly above about 13%, no sharp cut-off; inactive = mostly below about 14%; also: read at 38.3 µM for the half of the compounds with a filed dose; 0% is about no effect
Shiga toxin inh – inhibitors of Shiga toxin in Vero cells; Vero cells, Shiga toxin protein synthesis inhibition reporter; inhibition, % at 38.7 µM; 9.2% of 290,000 active; AID 2315; in the data active = inhibition mostly above about 28%, no sharp cut-off; inactive = mostly below about 43%; also: 0% is about no effect
Pf growth 96h – P. falciparum growth inhibition at 96 hours; P. falciparum luciferase reporter growth, 96 h; Potency, µM (doses to about 28.7 µM), for inactives: at the highest dose activity change, negative = inhibition, hits mostly inhibitors; 6.9% of 320,000 active; also: potency is read from the fitted curve at half-maximal effect; % is scaled to controls: 0 for no effect and ±100 for the full control effect
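Readout is luminescence from an integrated firefly luciferase in P. falciparum. Red cells, 2% hematocrit and 0.05% parasitemia final, were cultured with compound through two parasite generations (96 hours) at 37 C, 5% CO2.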
LmPK inh – LmPK (Leishmania mexicana) enzyme inhibition; Q27686; purified LmPK, Kinase-Glo ATP luminescence, 1 h; Potency, µM (highest dose often 57.5 µM), inactives show top-dose activity change, negative = inhibition, actives largely listed as inhibitors; 0.37% of 290,000 active; also: potency is read from the fitted curve at half-maximal effect; % is scaled to controls: 0 for no effect and ±100 for the full control effect
Target sequence (Q27686 whole entry, looked up): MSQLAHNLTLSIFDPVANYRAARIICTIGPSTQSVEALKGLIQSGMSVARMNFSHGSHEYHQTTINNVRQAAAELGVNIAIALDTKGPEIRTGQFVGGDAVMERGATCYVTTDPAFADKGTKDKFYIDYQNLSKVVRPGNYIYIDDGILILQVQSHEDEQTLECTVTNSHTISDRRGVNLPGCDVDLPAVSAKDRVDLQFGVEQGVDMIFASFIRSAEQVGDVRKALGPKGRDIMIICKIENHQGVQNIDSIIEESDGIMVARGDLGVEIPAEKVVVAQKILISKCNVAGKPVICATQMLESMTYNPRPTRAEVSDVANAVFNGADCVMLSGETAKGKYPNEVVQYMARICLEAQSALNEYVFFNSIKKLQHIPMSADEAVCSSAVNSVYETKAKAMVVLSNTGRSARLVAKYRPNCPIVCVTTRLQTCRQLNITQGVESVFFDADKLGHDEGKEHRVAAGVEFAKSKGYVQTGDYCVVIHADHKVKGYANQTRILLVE
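Screened at intermediate enzyme activity to detect both inhibitors and activators: LmPK at 0.1 nM, with a 0.5 nM enzyme column as activation reference. PEP 0.5 mM, ADP 0.1 mM; ATP detected by luminescence after 1 h.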
Pf growth 48h – P. falciparum growth inhibition at 48 hours (one generation) | Potency, µM (highest dose often 28.7 µM), inactives show at the top dose activity change, negative = inhibition, actives largely listed as inhibitors | AID 504832 | P. falciparum luciferase growth in erythrocytes, 48 h | 5.9% of 310,000 active; also: potency is read from the fitted curve at half-maximal effect; % is scaled to controls: 0 for no effect and ±100 for the full control effect
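Here the parasites carry a stable luciferase gene and grow inside erythrocytes in Albumax-based RPMI medium with compound for one erythrocytic cycle. Activity is scored as loss of luminescent signal.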
Starred values were filed as active, the others as inactive; ? = inconclusive; · = no result shown; [ ] = another dose, or the depositor's remark. Unless noted, calls follow the shape of the dose curve; as a rule, active = well fitted inhibition curve with a large enough effect; inconclusive = small, poorly fitted or top-dose-only effect, or another doubt; inactive = no such curve, though single readings can be large or run the other way.

SMILES	CHX counter	Shiga toxin inh	Pf growth 96h	LmPK inh	Pf growth 48h
COc1ccc(NC(=O)C2CCN(c3ncnc4c3nc3n4CCCCC3)CC2)cc1Cl	-0.4	-3.1	9.7%	5.6%	?
Cc1ccc(/C=C2/C(=O)NC(=O)N(CC3CCCO3)C2=O)s1 (stereo not given)	10.3	96.6*	25.4%	1.8%	13.4%
Cc1c(C(=O)NC(=S)Nc2ccc(N3CCOCC3)cc2)cccc1[N+](=O)[O-]	9.8*	43.2*	?	2.5%	4.7%
CC(C)(C)c1ccc(OCC(=O)N/N=C/c2ccsc2)cc1	7.8	14.9	-35.9%	0.4%	-16.7%
CCOC(=O)C1=C(N)OC(CCl)=C(C#N)C1c1ccsc1 (stereo not given)	5.7	-1.2	30.4%	2.7%	11.2%
COc1ccc(OC)c(C2=NS(=O)(=O)N(C)C(C(=O)Nc3ccc(F)cc3F)=C2)c1	12.5	14.5	?	0.9%	?
Cc1ccc(NC(=O)CCl)c(C)c1	2.7	2.3	10.4µM*	10.4%	1.85µM*
NC(=O)C1CCN(CC(=O)N2N=CCC2c2ccccc2)CC1 (stereo not given)	1.3	26.7	19.3%	7.5%	46.4%
CCOc1ccc(S(=O)(=O)N(CC)CC)cc1NC(=O)c1ccc(N2CCCC2=O)cc1	-1.8	-1.5	?	-1.5%	10.4µM*
COc1c(OC(C)=O)ccc(/C=C/c2ccc3cccc(OCc4ccccc4)c3n2)c1[N+](=O)[O-]	34.8*	52.8*	?	2.4%	1.85µM*
Nn1c(SCC(=O)NC(=O)NCc2ccco2)nnc1-c1ccc(OC(F)F)cc1	-1.9	-16.8	·	4.7%	5.4%
Cc1ccc(S(=O)(=O)N2CCCCC2)cc1C(=O)Nc1ccc(S(=O)(=O)Nc2ncccn2)cc1	-1.1	21.0	-0.2%	5.4%	-20.9%
COc1ccc(OC)c(-n2c(-c3ccc(S(C)(=O)=O)cc3)cc(C=O)c2C)c1	2.3	15.9	?	1.9%	11.7µM*
CC(CCc1ccccc1)NC(=O)C1CCN(S(=O)(=O)N2CCCCC2)CC1 (stereo not given)	-2.7	-4.8	1.04µM*	0.4%	?
O=[N+]([O-])c1ccc(N/N=C\c2cccn2-c2ccccc2)nc1	16.8*	13.0	?	-3.6%	?
CCN(CC)CCCN(Cc1cc2cc3c(cc2[nH]c1=O)OCCO3)C(=O)Nc1ccccc1	-3.4	-4.3	·	-20.1%	10.4µM*
Cc1onc(NC(=O)c2ccc(Cl)cc2Cl)c1Br	42.0*	71.7*	132.0%	15.0%	149.6%
CCc1ccc(-c2cc(C)no2)cc1S(=O)(=O)NCc1ccc(OC)c(OC)c1	-7.7	3.2	-5.7%	-10.3%	2.1%
CC1CCCN(Cc2c(O)ccc3c(=O)c(-c4ccc(Cl)cc4)coc23)C1 (stereo not given)	-1.4	-1.8	-10.1%	3.5%	1.04µM*
C=CCNC(=O)O/N=C/c1csc([N+](=O)[O-])c1	12.3	32.4*	?	5.3%	-7.5%
O=C(Nc1ccc(-c2csc(Nc3ccccc3)n2)cc1)c1cccc(C(F)(F)F)c1	1.6	31.6	?	2.9%	?
Cc1sc2ncnc(SCC(=O)c3ccc4c(c3)OCCO4)c2c1-c1ccccc1	0.3	4.0	0.0%	-0.2%	?
Cc1ccc2[nH]c(=O)c3cc(C(=O)N(C)c4ccc(C)c(C)c4)sc3c2c1	-1.9	17.2	8.28µM*	1.2%	?
O=C(NCc1cnc2ccccn12)C1CCC(=O)N(Cc2ccccc2F)C1 (stereo not given)	4.2	-5.2	-2.6%	-5.6%	5.1%
O=C(O)c1ccc(CCN2CCN(CC=Cc3ccc(Cl)cc3)CC2)cc1	5.3	-7.4	·	·	·
SMILES	CHX counter	Shiga toxin inh	Pf growth 96h	LmPK inh	Pf growth 48h
COc1ccc(NC(=O)CSc2ccccn2)c([N+](=O)[O-])c1	36.8*	101.9*	32.9%	0.1%	60.3%
[O-]/C(=C(\C(=S)Nc1ccc(Cl)cc1)[n+]1ccccc1)c1ccc(OC(F)F)cc1	11.4	12.2	-4.5%	-7.2%	10.4µM*
COC(=O)c1cc(-c2ccc(OC)c(OC)c2)on1	-4.8	5.9	?	-8.4%	13.4%
Cc1ccc(C=Nc2ccccc2C(=O)Nc2ccccc2)cc1	0.5	11.2	7.0%	2.1%	-6.4%
Clc1cccc(Cl)c1Cn1cnc(=NCc2ccco2)c2[nH]cnc21	21.8*	38.3	·	2.4%	14.7µM*
CCCCOc1cccc(C2C(C(=O)c3ccc(C)o3)=C(O)C(=O)N2c2nnc(C)s2)c1 (stereo not given)	1.0	-2.8	-12.9%	-0.1%	57.1%
Cc1ccc(S(=O)(=O)NCCn2nc(C)nc2C)cc1	-3.5	-7.4	18.6%	-0.1%	16.9%
COc1cc(OC)cc(-c2nc(-c3ccccc3)no2)c1	17.1*	54.9	·	0.6%	148.5%
